PubChem BioAssay (NCATS)
Inconclusive results are not listed. Values without a mark were called inactive. Calls come from the whole dose curve; as a rule, active = well fitted cell-killing curve with a large enough effect; inconclusive = small, poorly fitted or top-dose-only effect, or effect the other way; inactive = flat fitted curve, though single readings scatter.

Tested on: CASKI
Assay: Primary qHTS to identify gynecologic anti-cancer compounds using libraries of approved drugs and bioactive compounds (AID 1345084); note: nearly all actives have a fitted effect of over 55% in size
Details: Gynecologic cancer cell panel viability, ATPlite luminescence, 48 h; series mostly up to 57.5 µM; activity change, negative = cytotoxicity: at the top concentration
In short: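 Cell viability after 48 h drug treatment, ATPlite luminescence readout; five doses.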
% is set by controls: 0 for no effect and ±100 for the full control effect.

| Compound | activity change, negative = cytotoxicity |
| --- | --- |
| CC(=O)Nc1ccc(S(=O)(=O)Nc2cc(C)on2)cc1 | 1.31% |
| CCCCN(CCN(CCCC)C(=O)N1CCOCC1)C(=O)N1CCOCC1 | -7.37% |
| C[C@H]1C[C@H](O)c2ccsc2S1(=O)=O | 3.82% |
| NC(=O)NS(=O)(=O)c1ccc(Cl)cc1 | 7.86% |
| Cn1c(=O)c2c(ncn2CC(=O)O)n(C)c1=O | 8.65% |
| C[C@H]1NCc2cc(-c3ccc4c(=O)c(C(=O)O)cn(C5CC5)c4c3OC(F)F)ccc21 | 18.9% [at 25.3 µM] |
| Cc1nc(C2CCCCC2)c(-c2ccc(S(N)(=O)=O)c(F)c2)o1 | 0.451% |
| O=c1[nH]c(=O)n([C@H]2O[C@H](CO)[C@@H](O)[C@@H]2O)cc1/C=C\Br | 9.44% |
| COc1ccccc1OCC1CNC(=O)O1 (stereo not given) | -3.29% |
| Nc1ccc([N+](=O)[O-])c(C(F)(F)F)c1 | 14.6% |
| N#CSCC(=O)O | 14.9% |
| CCCCN(CCCC)C(C(N)=O)c1ccc(OC)cc1 (stereo not given) | 1.38% |
| O=C(CCCl)NCCc1ccccc1 | -1.54% |
| O=[N+]([O-])c1ccc(-c2nc(-c3ccc(F)cc3)c(-c3ccncc3)[nH]2)cc1 | 1.05% |
| CCC(C(=O)NC(=O)NC(C)=O)c1ccccc1 (stereo not given) | 2.45% |
| CCCC(=O)OCOC(=O)C1=C(C)NC(C)=C(C(=O)OC)C1c1cccc(Cl)c1Cl (stereo not given) | 18.7% |
| Cc1ccccc1C(=O)N1CC/C(=N\OS(=O)(=O)O)c2ccc(Cl)cc21 | -1.6% |
| CC(NC(CCc1ccccc1)C(=O)O)C(=O)N1C(=O)N(C)CC1C(=O)O (stereo not given) | 7.31% |
| C1=CC2C3C=CC(C3)C2C1 (stereo not given) | 4.18% [at 116 µM] |
| CC1CCCCN1CCCOC(=O)c1ccc(OC2CCCCC2)cc1 (stereo not given) | -8.73% |
